HCV inh = HCV inhibition. Huh7.5.1 HCVcc-Cre infection, luciferase reporter, 44 h. Potency, µM (series often up to 41.8 µM), for the others: top-dose activity change, negative = inhibition, hits mostly inhibitors. actives 3.4% (n = 340,000); also: % is scaled to controls: 0 for no effect and ±100 for the full control effect
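Whole-lifecycle infectious HCVcc-Cre system; cells 1,000/well, compound then virus (~0.5 moi) added 4 h after plating, 44 h culture. Luciferase read 15 sec following 15 min substrate incubation, room temp.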
Pf growth 96h = inhibits malaria parasite growth, 96 h | P. falciparum luciferase reporter growth, 96 h | Potency, µM (top dose mostly 28.7 µM), for the others: top-dose activity change, negative = inhibition, hits mostly inhibitors | AID 504834 | actives 6.9% (n = 320,000); also: % is scaled to controls: 0 for no effect and ±100 for the full control effect
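96 h incubation, 37 C, 5% CO2, of luciferase-reporter P. falciparum-infected RBCs (2% hematocrit, 0.05% parasitemia final) with test compounds; endpoint luminescence.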
NS1 inh = influenza NS1 inhibition | Potency, µM (highest dose often 46.1 µM), for the others: top-dose activity, positive = more growth | actives 0.4% (n = 270,000); calls by dose curve; also: actives are rising curves; nearly all actives have a fitted effect of over 50% in size
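Compounds were scored for reversing the slow growth caused by influenza A NS1 in S. cerevisiae, measured by optical density at 600 nm. Assay medium contained 2% galactose at pH 6.0; NS1-free yeast of the same strain were the positive control.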
Pf growth 48h = P. falciparum growth inhibition at 48 hours (one generation); P. falciparum luciferase growth in erythrocytes, 48 h; actives 5.9% (n = 310,000); AID 504832; Potency, µM (series often up to 28.7 µM), without a hit: top-dose activity change, negative = inhibition, most hits filed as inhibitors; also: % is scaled to controls: 0 for no effect and ±100 for the full control effect
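A one-generation exposure of luciferase-tagged malaria parasites in RPMI 1640/Albumax erythrocyte culture, 37 C and 5% CO2. Inhibition is inferred from decreased luminescence after adding detection reagent.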
SARS PLpro yeast = blocks SARS-CoV papain-like protease in a yeast assay | S. cerevisiae expressing SARS-CoV PLpro, growth rescue | Potency, µM (top dose mostly 32.9 µM), for inactives: at the highest dose activity, positive = growth rescue, usual class: activators | actives 0.19% (n = 330,000) | AID 485353; calls by dose curve; also: 0% is about no effect; nearly all actives have a fitted effect of over 55% in size
AMA1-RON2 inh = AMA1-RON2 (P. falciparum) interaction inhibition; Potency, µM (doses to about 58.2 µM), for the others: at the top dose activity change, negative = inhibition, usual class: inhibitors; AlphaScreen AMA1-biotinylated RON2 peptide binding; actives 0.2% (n = 360,000);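 also: 0% = vehicle wells and -100% = peptide control; nearly all actives have a fitted effect of over 45% in size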
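AMA1 (3D7) with his tag at 25 nM final met compounds first, then biotinylated RON2 peptide at 25 nM; detection used donor plus acceptor beads, 10 µg/mL apiece, read by AlphaScreen after 30 min at room temperature.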
Active calls of the source: *; ? = inconclusive; . = no result shown; [ ] = dose if it differs, or a comment. Only some compounds are listed: those with a hit (about 12% of all), similar ones and a draw of the others. Unless noted, calls follow the shape of the dose curve; as a rule, active = well fitted curve in the direction sought with a large enough effect; inconclusive = small, poorly fitted or top-dose-only effect, or another doubt; inactive = no such curve, though single readings can be large; an effect the other way counts as inactive or inconclusive. Potency is read from the fitted curve at half-maximal effect.

SMILES	HCV inh	Pf growth 96h	NS1 inh	Pf growth 48h	SARS PLpro yeast	AMA1-RON2 inh
C=CCNC(=S)N1CCN(C2CCCCC2)CC1	14%	30%	-26%	?	-1%	5%
O=C(c1ccccc1Cc1ccccc1)N1CCN(S(=O)(=O)c2ccccc2Br)CC1	?	7.4µM*	.	12µM*	-13%	-5%
COc1ccc(Nc2ncnc3scc(-c4ccc(OC)cc4)c23)cc1	6.3µM*	9.3µM*	?	-17%	5%	-12%
COc1ccc(/C(O)=C2/C(=O)C(=O)N(CCCN3CCOCC3)C2c2ccc(N(C)C)cc2)cc1 (configuration not stated)	4%	?	5%	-2%	-6%	-2%
CC(Cl)C(=O)NC(=O)NC12CC3CC(CC(C3)C1)C2 (configuration not stated)	11%	13µM*	-18%	?	-3%	-10%
O=C1c2ccccc2C(=O)N1c1ccc(Cl)cc1	.	28%	-3%	.	0%	.
Cc1cc(C)c(C#N)c(Nc2cccc(C)c2C)n1	-10%	?	-11%	-6%	1%	3%
CCn1c(=N)n(CC(=O)c2ccc(Br)s2)c2ccccc21	?	?	-2%	?	0%	1%
COc1ccc(/C=N/NC(=O)c2cc3c(OC)ccc(OC)c3[nH]2)cc1O	?	?	10%	3.7µM*	2%	-2%
CC(C)(C)C1=CC(O)(c2ccccc2)C=C(C(C)(C)C)C1=O	?	?	-42%	10µM*	-10%	7%
Cc1ccc(C(c2nnnn2CCc2ccccc2)N2CCSCC2)cc1 (configuration not stated)	-29%	.	-14%	?	-1%	-24%
O=C(CN1C(=O)c2ccccc2C1=O)N1CCCCC1	13%	-7%	-5%	14%	-1%	0%
COc1ccc(-c2nn(-c3ccccc3)cc2C(=O)OCC(=O)c2ccc(C)c([N+](=O)[O-])c2)cc1	7.1µM*	?	3%	10µM*	1%	-3%
C=CCNc1nc(NCCN2CCOCC2)nc(OC)n1	-6%	-61%	5%	12%	2%	4%
Cc1ccc(OCC(=O)Nc2ccc3c(c2)nc(CCN2CCC(C)CC2)n3C)cc1	13µM*	?	3%	?	4%	0%
Cc1ccc(CN2CCNC(=O)C2CC(=O)N2CCN(c3ncccn3)CC2)o1 (configuration not stated)	0%	?	1%	-2%	-1%	10%
Cc1cccc(NC(=O)c2cc(NC(=O)c3ccco3)ccc2N2CCCCC2)c1	17%	?	2%	4.7µM*	-3%	0%
CCOc1ccc(NC(=O)c2ccc(OCC3CCCO3)cc2)cc1S(=O)(=O)N(CC)CC (configuration not stated)	?	10µM*	.	10µM*	-4%	-9%[11.6 µM]
C=C(C)COc1ccc(-c2[nH]ncc2-c2ccc(OC)cc2)c(O)c1	-14%	?	-24%	?	-11%	79%
CCCCCOc1ccc(NC2=CC(=O)CCC2)cc1	12%	?	0%	13µM*	-4%	-21%
O=S(=O)(Nc1cccc(Cl)c1)c1ccc(-n2cccn2)cc1	6%	?	-5%	3%	2%	3%
COc1cc2nc(SCc3c(C)noc3C)n(CCC3=CCCCC3)c(=O)c2cc1OC	-22%	1.7µM*	-17%	?	-1%	4%
CCOC(=O)C1CCN(C(=O)c2cc3c(-c4ccc(OC)c(OC)c4)nn(C)c3s2)CC1	-15%	?	-92%	.	-7%	2%
C=CCNC(=O)C1CC2Cn3c(nc4ccccc43)C2N1C (configuration not stated)	49%	17%	2%	-2%	1%	-3%
O=C(CCOc1ccccc1)NNC(=O)c1ccccc1	0%	.	.	.	-1%	24%
SMILES	HCV inh	Pf growth 96h	NS1 inh	Pf growth 48h	SARS PLpro yeast	AMA1-RON2 inh
COc1ccc(Cl)cc1NC(=O)CN(C)C(=O)c1ccc(N2CCCCCC2)c([N+](=O)[O-])c1	?	?	.	?	1%	-20%
CC(NC(=S)Nc1cccc(C(F)(F)F)c1)C(C)(C)C (configuration not stated)	?	13µM*	-11%	?	-3%	20%
CCCc1nc(SCC(=O)c2ccc(OC)cc2)c2ccccc2n1	13µM*	37%	.	?	-2%	51%
CCn1c(SCC(=O)Nc2ccc(N3CCOCC3)cc2)nnc1-c1ccco1	-9%	10µM*	.	-1%	2%	2%
CCc1ccc(N(C(=O)c2ccco2)C(C(=O)NC2CCCC2)c2cccnc2)cc1 (configuration not stated)	-6%	?	-20%	?	1%	6%
Cc1ccc(OC(=O)c2cccnc2)cc1	19%	12µM*	.	-2%	1%	-6%
COc1ccc(-c2cc(=O)c3c(OC)c(OC)c(OC)c(OC)c3o2)cc1	10µM*	.	.	.	.	10%
CN1CCCC[C@@H]1CCN1c2ccccc2Sc2ccc(S(C)=O)cc21 (some centres not stated)	.	?	-13%	?	.	.
CN1CCN(C(=O)C2=C[C@H](c3ccccc3)C[C@H](OCc3ccc(CO)cc3)O2)CC1	13%	7%	1%	?	1%	1%
Cc1cc(N2CCN(S(=O)(=O)c3ccc(Cl)c(Cl)c3)CC2)c2ccccc2n1	11µM*	1%	0%	12µM*	-1%	-4%
COc1ccc(CNC(=O)CSCc2ccccc2Cl)cc1	-1%	-9%	-4%	26%	-3%	-2%
O=C(CSc1nc2ccsc2c(=O)n1CC1CCC(C(=O)O)CC1)NCCc1ccc(Cl)cc1 (configuration not stated)	9%	7.4µM*	20%	?	-2%	-1%
COc1ccc(C2C(C(C)=O)=C(C)Nc3ncnn32)cc1[N+](=O)[O-] (configuration not stated)	5%	4.1µM*	2%	-21%[0.00184 µM]	1%	-2%
Cc1nc2ccc(NC(=O)[C@@H](NC(=O)c3c(F)cccc3F)C(C)C)cc2s1	?	?	.	2.1µM*	5%	-6%
O=C(CN1CCN(c2ncccn2)CC1)N(Cc1ccccc1)c1ccc(F)cc1	7%	12µM*	-38%	-19%	6%	-23%
COC1CC(=C(c2cccs2)c2cccs2)C[N+](C)(C)C1 (configuration not stated)	.	-7%	.	4.8µM*	.	.
COC(=O)[C@]1(C)N[C@H](CN(C)C(=O)Nc2ccc(C)cc2)[C@@H]2C(=O)N(Cc3ccccc3)C(=O)[C@@H]21	2.8µM*	.	.	.	3%	4%
Cc1cc(C)c2c(c1)/C(=c1/sc3n(c1=O)CN(c1ccccc1)CN=3)C(=O)N2	-10%	-4%	3%	6%	-2%	-1%
